Measurements as given in PubChem BioAssay (NCI).
This is part of a sample that, as a whole, favours compounds with a hit. Of some 83,000 tested, about 20% had one in any assay.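 Step 1: grow cells in 96-well plates. Step 2: add test compound at a single concentration. Step 3: incubate 48 h. Step 4: record percent growth.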 Unmarked numbers belong to inactive results. Activity calls are given as the source filed them. Rule for the calls: active = growth percent below 10; inactive = the rest.

How the values were obtained:
Test in all cases: NCI-60 one-dose screen, 48 h (100 = growth as untreated, 0 = no growth, -100 = all killed)
Settings in all cases: 10 µM unless noted
NCI-H23 lung = tested on: NCI-H23 lung
NCI-H226 lung = tested on: NCI-H226 lung
NCI-H322M lung = tested on: NCI-H322M lung
HOP-62 NSCLC = tested on: HOP-62 NSCLC
NCI-H460 lung = tested on: NCI-H460 lung
NCI-H522 lung = tested on: NCI-H522 lung
A549/ATCC NSCLC = tested on: A549/ATCC NSCLC
786-0 renal = tested on: 786-0 renal
COLO 205 colon = tested on: COLO 205 colon
DU-145 prostate = tested on: DU-145 prostate
K-562 leukemia = tested on: K-562 leukemia
MDA-MB-231 breast = tested on: MDA-MB-231 breast
RXF 393 renal = tested on: RXF 393 renal
SF-268 CNS = tested on: SF-268 CNS
SF-295 CNS = tested on: SF-295 CNS
SF-539 CNS = tested on: SF-539 CNS
UACC-257 melanoma = tested on: UACC-257 melanoma
M14 melanoma = tested on: M14 melanoma
HCT-15 colon = tested on: HCT-15 colon

Structure (SMILES) | growth (NCI-H23 lung) | growth (NCI-H226 lung) [%] | growth (NCI-H322M lung) [%] | growth (HOP-62 NSCLC) | growth (NCI-H460 lung) | growth (NCI-H522 lung) | growth (A549/ATCC NSCLC) [%] | growth (786-0 renal) [%] | growth (COLO 205 colon) [%] | growth (DU-145 prostate) | growth (K-562 leukemia) | growth (MDA-MB-231 breast) | growth (RXF 393 renal) [%] | growth (SF-268 CNS) [%] | growth (SF-295 CNS) | growth (SF-539 CNS) | growth (UACC-257 melanoma) | growth (M14 melanoma) | growth (HCT-15 colon)
COC(=O)CCC1=C(C)C(C)=N/C1=C\c1[nH]c(-c2ccc[nH]2)cc1OC | 0.999% (active) | 20.7 | 12.1 | -3.16% (active) | 0.969% (active) | -62.7% (active) | 11.1 | 10.1 | 12.9 | 9.9% (active) | -16.4% (active) | -33.4% (active) | 23.3 | 25.3 | -44.6% (active) | -9.38% (active) | -1.25% (active) | 9.58% (active) | -2.64% (active)
Clc1ccccc1[C@@H]1C[C@@H]2Cc3cc(Br)c4ccccc4c3N1O2 | 50.8% | 73.5 | 61 | 54.3% | 18.1% | 20% | 48 | 56.1 | 33.1 | 61% | 10% | 39% | 39.3 | 46.1 | 24.6% | 6.71% (active) | 47.4% | 20.8% | 35.7%
O[C@@H]1Cc2ccc3ccccc3c2N[C@H](c2ccoc2)C1 | 96.6% | 93.5 | 112 | 98.8% | 116% | 94.8% | 100 | 108 | 107 | 112% | 102% | 96.2% | 108 | 105 | 110% | 93.6% | 105% | 101% | –
N#Cc1c2ccccc2c2n1-c1ccccc1OC(c1ccccc1)C2=O (configuration not stated) | 22.6% | 21.2 | 81.5 | 32.6% | 31.8% | -43.7% (active) | 10.4 | 31.7 | 63.9 | 56.7% | 13% | 22.3% | – | 30.1 | 16.3% | 77.2% | 53.3% | 41.4% | 13.8%
COc1ccc2nc(NC(=O)c3cc(-c4ccc(F)cc4)n4nc(-c5ccccc5)cc4n3)sc2c1 | 53.6% | 84 | 82.8 | 61.4% | 79.2% | 95.8% | 77.1 | 90.8 | 76.3 | 78.1% | 93.5% | 72.8% | 118 | – | 61.6% | 66.6% | 80% | 81.9% | 90%
